Experimental data published in PubChem BioAssay (NCATS).
Records with an inconclusive call do not appear. Activity calls are given as the source filed them. Unless noted, calls follow the shape of the dose curve; as a rule, active = well fitted curve in the direction sought with a large enough effect; inconclusive = small, poorly fitted or top-dose-only effect, or another doubt; inactive = no such curve, though single readings can be large; an effect the other way counts as inactive or inconclusive.

Legend:
[1] = AP1 Signaling Pathway (AID 357; active = well fitted curve in either direction with a large enough effect, not every such curve was filed as active;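 also: ME-180 reporter cells stimulated with EGF at its EC50 level; % is scaled to controls: 0 for no effect and ±100 for the full control effect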); conditions: ME-180 AP-1-bla reporter, EGF-induced, beta-lactamase ratio, 5 h; at 17.2 µM (top of the series)
Outline: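 Read-out was the 460nm/530nm emission ratio (excitation 405nm) after CCF4 loading for 2.5 hours at room temperature. Cells carried an AP-1-driven beta-lactamase reporter, were stimulated with EC50 EGF plus compound for 5 hours, and AC50 values came from titrations.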

[2] = Stat Signaling Pathway (AID 446; active = well fitted curve in either direction with a large enough effect, not every such curve was filed as active;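 also: ME-180 cervical cancer cells given 40 pM IL-6 alongside compound; SIE-controlled beta-lactamase reporter measured as 460/530 nm FRET emission ratio; % is scaled to controls: 0 for no effect and ±100 for the full control effect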); conditions: ME-180 (cervical carcinoma) SIE beta-lactamase reporter, IL-6 stimulated, 5 h
Outline: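 Normalization used AC90 stimulation (300 pM IL-6) and AC90 inhibition (125 nM pan-JAK inhibitor at 40 pM IL-6). The underlying signal is SIE-driven beta-lactamase in ME-180 cells after 5 h IL-6 exposure with compound.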

[3] = target: Mitogen-activated protein kinase 10 (Mus musculus) (UniProt Q61831); assay: JNK3 AlphaScreen Assay (AID 530; active = well fitted curve in either direction with a large enough effect, not every such curve was filed as active;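 also: kinase came from lysate of stimulated human HepG2 cells; signal reports phosphorylation of biotinylated GST-cJun 1-79 at Ser73 with 10 µM ATP; % is scaled to controls: 0 for no effect and ±100 for the full control effect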)
Outline: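 Kinase buffer: 20 mM Tris-HCl pH 7.6, 10 mM MgCl2, 1 mM DTT, 0.1 mM Na3VO4, 0.01% Tween-20; ATP 10 uM. Substrate biotin-GST-cJun(1-79), enzyme from activated HepG2 lysates. Detection by Ser73 phospho-antibody AlphaScreen.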

[4] = target: 3',5'-cyclic-AMP phosphodiesterase 4B (Homo sapiens) (UniProt Q07343); assay: qHTS Assay for Inhibitors of PDE-IV (AID 607; active = well fitted activation curve with a large enough effect in the main read-out, with a control signal flat, not every such curve was filed as active; also: % of control where 0% means no effect)
Outline: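 HEK293 ACTOne cells with CNG channel (1000/well), endogenous PDE4; membrane potential dye, compounds up to 22.9 uM final. Fluorescence Ex 535/Em 590; RO 20-1724 (100 uM final) as reference.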

[5] = target: Guanine nucleotide-binding protein G(i) subunit alpha-1 (Homo sapiens) (UniProt P63096); assay: qHTS Assay for Inhibitors of RGS12 GoLoco Motif Activity (Green Fluorophore) (AID 879);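 also: 0% = labeled peptide with Gαi1 and full inhibition = labeled peptide alone without protein; negative values mean loss of peptide binding seen as reduced polarization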
Outline: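 A drop in FITC polarization marked displacement of the FITC-tagged RGS12 GoLoco peptide (10 nM) from Gαi1 (50 nM). Compounds were incubated 10 min at room temperature in Tris pH 7.5 buffer containing 150 mM NaCl, 0.1 mM GDP and 0.05% NP40; unlabeled peptide titration served as control.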

[6] = target: Cytochrome P450 3A4 (Homo sapiens) (UniProt P08684); assay: qHTS Assay for Activators of Cytochrome P450 3A4 (AID 885); also: nearly all actives have a fitted effect of over 65% in size
Outline: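 Human CYP3A4 dealkylates Luciferin-PPXE to luciferin, which luciferase detection converts to light. Substrate was at its KM (25uM), buffer 200mM KPO4, reaction 60 min at RT.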

[7] = target: Cytochrome P450 2D6 (Homo sapiens) (UniProt P10635); assay: qHTS Assay for Inhibitors and Substrates of Cytochrome P450 2D6 (AID 891); also: nearly all actives have a fitted effect of over 60% in size; also: potency is read from the fitted curve at half-maximal effect
Outline: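 Luminescent read-out of luciferin formed by 5 nM human CYP2D6 demethylating 30 uM Luciferin-ME EGE (Km level) over 60 min at room temperature after NADPH regeneration addition. Data normalized to full inhibition by 1.43 uM quinidine.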

[8] = Confirmation and Secondary Assay for Modulators of Hemoglobin Beta Chain Splicing at IVS2 654 locus (AID 910);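 also: HeLa cells stably carrying EGFP split by mutant beta-globin IVS2-654 intron; per-well total GFP intensity by laser scanning cytometry after 2-day treatment; % of control where 0% means no effect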
Outline: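 Readout: per-well total peak green fluorescence (488 nm ex, 500–520 nm em) from objects 5–250 µm, reflecting correct splicing of an EGFP-654 reporter. Compounds were applied for 2 days at 37 °C to overnight-plated HeLa EGFP-654 cells; controls were DMSO and 500 nM IVS2-654 PNA.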

[9] = qHTS Assay for Identification of Small Molecule Agonists for Thrombopoietin (TPO) Signaling Pathway (AID 917); also: % is scaled to controls: 0 for no effect and ±100 for the full control effect
Outline: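 Ba/F3 (mouse) + hTPO receptor + GpIIb-promoter luciferase; IL-3 withdrawn overnight; compound + 26 pM TPO (EC50), 24 hrs, 37 C, 5% CO2; Steadylite luminescence, 10 min RT.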

[10] = Confirmation and Secondary Assay for Modulators of Hemoglobin Beta Chain Splicing at IVS2 705 locus (AID 930);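 also: HeLa cells stably expressing the EGFP-705 splicing reporter; % of control where 0% means no effect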
Outline: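 Restored EGFP fluorescence after 2-day compound exposure reports splicing correction in IVS2-705 EGFP reporter HeLa cells; positive control was 500 nM splice-blocking PNA oligo. Signal measured as well total peak GFP intensity (488 nm excitation).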

[11] = target: Pyruvate kinase (Leishmania mexicana) (UniProt Q27686); assay: qHTS Validation Assay for Inhibitors of Leishmania Mexicana Pyruvate Kinase (AID 945);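 also: 0% = DMSO only neutral control wells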
Outline: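 Purified LmPYK (E451W mutant, 0.2 nM) was incubated 1 h at room temperature with 0.5 mM PEP and 0.1 mM ADP in 50 mM imidazole pH 7.2, 50 mM KCl, 7 mM MgCl2; ATP formed was read by PKLight luminescence, normalized to DMSO wells.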

[12] = target: Pyruvate kinase PKM (Homo sapiens) (UniProt P14618); assay: qHTS Assay for Activators of Human Muscle Pyruvate Kinase (AID 954; active = well fitted curve in the direction sought with a large enough effect, not every such curve was filed as active;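 also: 0% = uninhibited enzyme and -100% = no enzyme or full thiadiazolimine inhibition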)
Outline: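 Compound pinned into substrate mix (0.5 mM PEP, 0.1 mM ADP), then 0.1 nM PKM2 added; 1 h, RT. Stop/detection luciferase reagent added, luminescence read. Normalized to no-inhibition and no-enzyme or reference-inhibitor controls.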

[13] = target: alpha-glucosidase (Oryza sativa, rice) (UniProt Q653V4); assay: Counterscreen for Glucocerebrosidase Inhibitors: qHTS Assay for Rice alpha-Glucosidase at pH 5.0 (AID 997);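 also: 0% = full activity with enzyme and -100% = basal without enzyme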
Outline: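 Endpoint fluorogenic assay at pH 5.0: compounds (0.7 nM to 77 uM) titrated against 4 nM rice enzyme and 400 uM 4-MU-alpha-glucoside for 20 min at room temperature; NaOH/glycine stop, read ex 365/em 440 nm, Hill-fitted AC50.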

[14] = target: Ubiquitin carboxyl-terminal hydrolase 1 (Homo sapiens) (UniProt O94782); assay: Inhibitors of USP1/UAF1: Pilot qHTS (AID 504865); also: nearly all actives have a fitted effect of over 35% in size; also: potency is read from the fitted curve at half-maximal effect
Outline: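 1nM USP1/UAF1 + cpd, 15 min RT; start w/ Ub-Rho 150nM final; kinetic FL 480/540 nm, 6 reads q60 s. Buffer 50mM HEPES pH 7.8, 0.5mM EDTA, 1mM TCEP, 0.01% Tween-20, 0.1 mg/ml BSA.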

[15] = target: DNA dC->dU-editing enzyme APOBEC-3G (Homo sapiens) (UniProt Q9HC16); assay: qHTS for inhibitors of Vif-A3G interactions: Validation (AID 588379); also: 0% is about no effect
Outline: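 Yellow fluorescence (Ex 488, Em 500-530) of Vif-coexpressing HeLa A3G-eYFP cells, scanned by Acumen cytometer, reports blocked A3G degradation. Cells plated at 700/well overnight at 37 deg C before compound addition, then a further overnight compound incubation at 37 deg C.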

[16] = tested on: Zika virus NS2B-NS3 protease; assay: Primary screen GU AMC qHTS for Zika virus inhibitors (AID 1347154);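 also: 0% = no-inhibitor control and -100% = no-enzyme control; nearly all actives have a fitted effect of over 70% in size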
Outline: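 Fluorogenic AMC-substrate cleavage by noncovalent NS2B-NS3 protease complex (25 nM, pH 8.0 Tris buffer with Tween 20) followed for 15 minutes at room temperature (~20% conversion). Percent inhibition from ex340/em450 signal change, fitted by 4-parameter Hill equation.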

[17] = Primary qHTS for small molecule stabilizers of the endoplasmic reticulum resident proteome: Secreted ER Calcium Modulated Protein (SERCaMP) assay (AID 1508630); also: % is scaled to controls: 0 for no effect and ±100 for the full control effect
Outline: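 The SH-SY5Y reporter protocol was run at 3 concentrations up to 38.3 uM (primary) or 11 concentrations (follow-up): 16 h compound, 100 nM thapsigargin for 4 h, then extracellular luciferase luminescence.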

[18] = target: Cytochrome P450 1A2 (Homo sapiens) (UniProt P05177); assay: p450-cyp1a2 (AID 410; calls by dose curve; also: potency is read from the fitted curve at half-maximal effect;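 as to activity change, negative = inhibition: -100% = full effect of reference inhibitor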)
Outline: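 Read-out is luminescence from luciferin produced by CYP1A2 demethylation of Luciferin-ME (100uM, at Km). Detection reagent stopped the 60 min NADPH-dependent reaction; signals were normalized to 57 uM furafylline.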

[19] = target: Glucocorticoid receptor (Homo sapiens) (UniProt P04150); assay: GR-GFP Redistribution (AID 450;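 active = compounds whose dose series gives a full or clear partial fitted curve of increased nuclear translocation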; also: potency is read from the fitted curve at half-maximal effect); conditions: U2OS GR-GFP nuclear translocation, laser cytometry, 2 h
[20] = target: Glucocorticoid receptor (Homo sapiens) (UniProt P04150); assay: GR-EFC Redistribution (AID 451; calls by dose curve; also: potency is read from the fitted curve at half-maximal effect); conditions: CHO-K1 GR-EFC translocation, beta-gal luminescence, 2 h
Outline: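 Translocation of GR-ED fusion to nuclear EA restores b-gal, read by luminescence after 1 h room-temperature detection. Engineered CHO-K1 biosensor cells, 1,000/well, exposed 2 h at 37 C to titrations up to 46 uM final.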

[21] = NFAT Signaling Pathway (AID 444; active = well fitted curve in either direction with a large enough effect, not every such curve was filed as active); conditions: Jurkat NFAT-bla M1, carbachol, beta-lactamase ratio, 5 h; at 38 µM (top of the series)
Outline: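 Read-out: CCF4 FRET ratio (460 nm/530 nm) after 1 h RT dye loading, used for %activity and AC50 from titration series. Cells: Jurkat NFAT-β-lactamase/M1 line, treated with compound plus 1 uM carbachol for 5 h, 37 °C.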

[22] = target: Cytochrome P450 3A4 (Homo sapiens) (UniProt P08684); assay: qHTS Assay for Inhibitors and Substrates of Cytochrome P450 3A4 (AID 884); also: % is scaled to controls: 0 for no effect and ±100 for the full control effect; nearly all actives have a fitted effect of over 50% in size
Outline: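 Luminescent readout of luciferin produced by CYP3A4 (20 nM) dealkylation of Luciferin-PPXE, 25 uM (its KM). NADPH-driven reaction ran 60 min at RT after 10 min compound preincubation; data scaled to 57 uM ketoconazole as 100% inhibition.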

[23] = qHTS Assay for Identification of Small Molecule Antagonists for NFkB Signaling Pathway (AID 895; active = well fitted inhibition curve with a large enough effect in the signal ratio, with a control signal flat, not every such curve was filed as active; the % refers to the signal ratio; also: % is scaled to controls: 0 for no effect and ±100 for the full control effect)
Outline: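 Beta-lactamase reporter read-out (460 and 530 nm emission ratio, 405 nm excitation, 2 hrs substrate loading RT) after 5 hr stimulation with 10 pM TNF alpha in compound-treated NFkB-bla ME-180 cells in low-serum medium.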

[24] = target: Muscarinic acetylcholine receptor M1 (Rattus norvegicus) (UniProt P08482); assay: qHTS Assay for Antagonists of Acetylcholine Muscarinic M1 Receptor: Measurement of IP-One Response (AID 944); also: nearly all actives have a fitted effect of over 75% in size
Outline: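 Antagonism was measured as loss of carbachol-driven (EC80) IP1 accumulation in CHO cells carrying rat M1, using a homogeneous IP-One TR-FRET kit read at 620 and 665 nm.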

Chain of Ubiquitin carboxyl-terminal hydrolase 1 (Homo sapiens) (O94782 whole entry, looked up): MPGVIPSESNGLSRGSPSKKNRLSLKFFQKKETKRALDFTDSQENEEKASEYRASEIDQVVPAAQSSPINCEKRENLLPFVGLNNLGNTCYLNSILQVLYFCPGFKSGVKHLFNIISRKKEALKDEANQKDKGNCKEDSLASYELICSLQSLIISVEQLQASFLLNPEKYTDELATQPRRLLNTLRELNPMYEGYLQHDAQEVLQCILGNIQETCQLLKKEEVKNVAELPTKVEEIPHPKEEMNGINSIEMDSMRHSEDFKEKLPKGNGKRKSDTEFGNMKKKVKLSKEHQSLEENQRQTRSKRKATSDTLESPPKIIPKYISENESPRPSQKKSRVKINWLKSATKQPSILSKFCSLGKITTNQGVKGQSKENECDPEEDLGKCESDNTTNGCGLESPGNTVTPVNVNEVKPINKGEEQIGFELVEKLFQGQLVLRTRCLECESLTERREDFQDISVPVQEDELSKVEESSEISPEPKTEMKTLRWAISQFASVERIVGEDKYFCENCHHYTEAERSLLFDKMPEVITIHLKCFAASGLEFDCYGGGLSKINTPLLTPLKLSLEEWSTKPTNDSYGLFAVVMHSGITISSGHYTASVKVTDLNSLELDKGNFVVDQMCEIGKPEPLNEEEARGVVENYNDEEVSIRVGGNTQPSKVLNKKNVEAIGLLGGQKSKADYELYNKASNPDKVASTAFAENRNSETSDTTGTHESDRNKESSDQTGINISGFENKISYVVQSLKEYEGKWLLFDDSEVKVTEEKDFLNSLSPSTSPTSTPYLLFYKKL
Chain of DNA dC->dU-editing enzyme APOBEC-3G (Homo sapiens) (Q9HC16 whole entry, looked up): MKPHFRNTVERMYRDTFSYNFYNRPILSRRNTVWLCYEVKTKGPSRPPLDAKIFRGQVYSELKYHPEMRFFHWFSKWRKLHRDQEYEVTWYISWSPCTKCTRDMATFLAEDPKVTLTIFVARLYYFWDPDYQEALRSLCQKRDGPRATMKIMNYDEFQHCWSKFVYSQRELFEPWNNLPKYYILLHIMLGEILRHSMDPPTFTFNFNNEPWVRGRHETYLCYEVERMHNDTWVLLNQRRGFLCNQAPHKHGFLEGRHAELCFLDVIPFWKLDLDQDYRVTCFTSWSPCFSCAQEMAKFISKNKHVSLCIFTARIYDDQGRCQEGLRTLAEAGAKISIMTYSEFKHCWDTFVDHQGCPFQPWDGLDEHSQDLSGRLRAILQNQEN
Chain of Cytochrome P450 1A2 (Homo sapiens) (P05177 whole entry, looked up): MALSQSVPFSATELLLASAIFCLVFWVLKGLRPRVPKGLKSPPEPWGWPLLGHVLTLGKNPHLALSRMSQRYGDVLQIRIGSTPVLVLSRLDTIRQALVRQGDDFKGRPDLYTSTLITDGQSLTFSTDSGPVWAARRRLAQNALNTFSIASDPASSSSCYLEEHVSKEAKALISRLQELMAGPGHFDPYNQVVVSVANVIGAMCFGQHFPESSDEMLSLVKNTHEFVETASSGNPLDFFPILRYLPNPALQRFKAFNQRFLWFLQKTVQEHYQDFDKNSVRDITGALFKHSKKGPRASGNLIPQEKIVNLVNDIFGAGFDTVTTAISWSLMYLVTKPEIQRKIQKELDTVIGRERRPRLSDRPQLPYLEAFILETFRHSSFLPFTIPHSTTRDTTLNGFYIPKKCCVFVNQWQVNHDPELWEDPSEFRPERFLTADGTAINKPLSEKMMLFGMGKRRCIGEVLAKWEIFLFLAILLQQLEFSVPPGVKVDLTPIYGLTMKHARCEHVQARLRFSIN
Chain of 3',5'-cyclic-AMP phosphodiesterase 4B (Homo sapiens) (Q07343 whole entry, looked up): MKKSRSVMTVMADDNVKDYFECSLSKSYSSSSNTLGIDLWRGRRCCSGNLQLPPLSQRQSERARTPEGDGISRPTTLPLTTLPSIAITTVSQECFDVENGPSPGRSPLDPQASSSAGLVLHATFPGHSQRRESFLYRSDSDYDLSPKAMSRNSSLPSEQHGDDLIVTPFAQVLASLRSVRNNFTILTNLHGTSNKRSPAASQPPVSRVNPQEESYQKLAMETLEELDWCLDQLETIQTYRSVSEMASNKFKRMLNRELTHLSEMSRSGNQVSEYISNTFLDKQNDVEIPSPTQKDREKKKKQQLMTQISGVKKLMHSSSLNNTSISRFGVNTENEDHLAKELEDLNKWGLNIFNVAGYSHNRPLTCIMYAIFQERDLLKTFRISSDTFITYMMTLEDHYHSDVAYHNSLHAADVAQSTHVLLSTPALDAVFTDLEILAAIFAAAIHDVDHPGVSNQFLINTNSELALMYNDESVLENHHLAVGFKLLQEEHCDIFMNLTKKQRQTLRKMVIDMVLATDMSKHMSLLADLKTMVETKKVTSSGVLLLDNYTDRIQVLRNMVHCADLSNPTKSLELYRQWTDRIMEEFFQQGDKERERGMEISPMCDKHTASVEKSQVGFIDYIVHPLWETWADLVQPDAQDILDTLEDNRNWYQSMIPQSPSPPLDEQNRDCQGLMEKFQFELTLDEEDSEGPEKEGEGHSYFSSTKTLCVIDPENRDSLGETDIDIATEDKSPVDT
Chain of Cytochrome P450 3A4 (Homo sapiens) (P08684 whole entry, looked up): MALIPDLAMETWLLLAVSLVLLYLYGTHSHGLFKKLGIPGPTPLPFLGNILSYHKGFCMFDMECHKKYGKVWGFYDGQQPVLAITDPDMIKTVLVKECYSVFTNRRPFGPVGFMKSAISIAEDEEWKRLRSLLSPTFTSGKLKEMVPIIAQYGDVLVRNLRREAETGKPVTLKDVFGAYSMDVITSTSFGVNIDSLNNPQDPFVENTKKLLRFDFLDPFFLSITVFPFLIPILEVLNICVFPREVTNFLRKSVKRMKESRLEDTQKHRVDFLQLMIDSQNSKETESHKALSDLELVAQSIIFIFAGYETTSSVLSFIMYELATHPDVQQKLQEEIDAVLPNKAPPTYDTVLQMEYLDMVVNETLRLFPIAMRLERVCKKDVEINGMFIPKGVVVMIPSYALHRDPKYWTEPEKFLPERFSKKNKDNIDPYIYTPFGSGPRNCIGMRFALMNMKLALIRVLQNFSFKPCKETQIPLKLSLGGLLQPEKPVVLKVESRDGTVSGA
Chain of Glucocorticoid receptor (Homo sapiens) (P04150 whole entry, looked up, the tested form may be a part): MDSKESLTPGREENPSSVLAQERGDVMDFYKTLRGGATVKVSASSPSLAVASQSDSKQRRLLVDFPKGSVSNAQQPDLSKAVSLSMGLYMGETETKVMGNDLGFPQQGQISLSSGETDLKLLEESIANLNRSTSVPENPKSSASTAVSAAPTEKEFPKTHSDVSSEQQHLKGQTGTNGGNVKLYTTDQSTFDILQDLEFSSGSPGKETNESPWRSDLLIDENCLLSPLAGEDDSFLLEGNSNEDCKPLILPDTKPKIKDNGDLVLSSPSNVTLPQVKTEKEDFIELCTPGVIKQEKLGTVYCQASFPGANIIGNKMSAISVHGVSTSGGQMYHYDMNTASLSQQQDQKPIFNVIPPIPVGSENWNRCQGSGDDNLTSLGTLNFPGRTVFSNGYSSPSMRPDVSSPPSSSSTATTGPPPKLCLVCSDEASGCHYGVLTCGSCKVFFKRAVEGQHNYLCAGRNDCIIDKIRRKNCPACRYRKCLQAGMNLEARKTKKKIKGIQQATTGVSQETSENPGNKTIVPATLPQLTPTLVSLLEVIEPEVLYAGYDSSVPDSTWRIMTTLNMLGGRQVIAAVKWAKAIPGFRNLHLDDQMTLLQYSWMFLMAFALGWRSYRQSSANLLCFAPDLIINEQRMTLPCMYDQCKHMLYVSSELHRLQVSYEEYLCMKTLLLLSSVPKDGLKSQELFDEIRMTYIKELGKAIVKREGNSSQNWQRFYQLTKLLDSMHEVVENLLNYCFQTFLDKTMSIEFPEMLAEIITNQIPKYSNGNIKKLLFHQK
Chain of Guanine nucleotide-binding protein G(i) subunit alpha-1 (Homo sapiens) (P63096 whole entry, looked up): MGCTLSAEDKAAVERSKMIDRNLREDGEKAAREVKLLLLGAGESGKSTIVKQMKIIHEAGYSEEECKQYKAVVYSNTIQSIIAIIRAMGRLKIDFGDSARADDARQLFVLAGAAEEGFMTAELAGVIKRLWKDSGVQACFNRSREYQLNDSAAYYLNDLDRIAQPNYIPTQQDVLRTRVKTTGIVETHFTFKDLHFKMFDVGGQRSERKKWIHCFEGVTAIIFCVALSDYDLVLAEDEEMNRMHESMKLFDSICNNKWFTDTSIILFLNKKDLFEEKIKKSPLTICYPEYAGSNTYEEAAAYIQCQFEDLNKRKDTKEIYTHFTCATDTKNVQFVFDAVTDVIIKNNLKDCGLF
Chain of Pyruvate kinase PKM (Homo sapiens) (P14618 whole entry, looked up): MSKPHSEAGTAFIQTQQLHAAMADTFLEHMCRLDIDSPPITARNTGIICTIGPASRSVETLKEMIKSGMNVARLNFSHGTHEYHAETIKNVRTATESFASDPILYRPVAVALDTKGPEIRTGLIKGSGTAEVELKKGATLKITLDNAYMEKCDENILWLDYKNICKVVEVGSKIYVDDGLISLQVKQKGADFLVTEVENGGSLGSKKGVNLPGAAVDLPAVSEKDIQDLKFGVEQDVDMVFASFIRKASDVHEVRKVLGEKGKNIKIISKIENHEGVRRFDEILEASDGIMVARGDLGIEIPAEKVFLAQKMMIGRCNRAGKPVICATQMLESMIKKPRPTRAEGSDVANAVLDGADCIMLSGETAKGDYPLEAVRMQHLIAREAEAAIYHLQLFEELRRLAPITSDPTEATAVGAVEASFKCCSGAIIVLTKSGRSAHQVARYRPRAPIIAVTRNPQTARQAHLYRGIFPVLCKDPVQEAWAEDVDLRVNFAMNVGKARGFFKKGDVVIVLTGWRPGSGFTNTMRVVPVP

CCN(Cc1ccncc1)C(=O)[C@@H](CO)c1ccccc1
inactive: activity change, negative = inhibition [1] 5.81% | activity, negative = inhibition ([2]; at 17.2 µM (top of the series)) -6.07% | activity, negative = inhibition ([2]; at 38 µM (top of the series)) -7.02% | Potency [3] | Potency [4] | outcome [5] | Potency [6] | Potency [7] | outcome [8] | Potency [9] | outcome [10] | Potency [11] | outcome [12] | outcome [13] | Potency [14] | Potency [15] | Potency [16] | Potency [17]

CCCCCCN(CCCCCC)C(=O)Cc1c(-c2ccc(Cl)cc2)[nH]c2ccc(Cl)cc12
active: Potency [18] 31.6 µM
inactive: Potency [19] > 46 µM | Potency [20] > 46 µM | Potency [3] | Potency [4] | Potency [6] | Potency [14] | Potency [15] | Potency [16] | Potency [17]

Cc1cccc([C@@H]2CN(C)CCc3c2cc(O)c(O)c3Cl)c1
inactive: Potency [18] | activity change, negative = inhibition [21] -15% | activity, negative = inhibition ([2]; at 38 µM (top of the series)) 11.4% | Potency [19] > 46 µM | Potency [20] > 46 µM | Potency [4] | outcome [5] | Potency [22] | Potency [23] | Potency [24] | Potency [11] | outcome [12] | outcome [13] | Potency [15] | Potency [16] | Potency [17]

CC[C@]1(O)C[C@@H]2CN(CCc3c([nH]c4ccccc34)[C@](C(=O)OC)(c3cc4c(cc3OC)N(C=O)[C@H]3[C@@](O)(C(=O)OC)[C@H](C(=O)OC)[C@@]5(CC)C=CCN6CC[C@]43[C@H]65)C2)C1
inactive: Potency [18] | Potency [19] > 46 µM | Potency [20] > 46 µM | Potency [6] | Potency [14] | Potency [15] | Potency [16] | Potency [17]

N[C@H](C(=O)O)c1nn[nH]n1
inactive: Potency [18] | Potency [19] > 46 µM | Potency [20] > 46 µM | Potency [3] | Potency [4] | Potency [14] | Potency [15] | Potency [16] | Potency [17]

CCCCCCCCCCCCCCC[C@@H](O)[C@@H](N)CO
active: Potency [18] 25.1 µM | Potency [7] 7.94 µM | Potency [14] 31.6 µM
inactive: Potency [19] > 46 µM | Potency [20] > 46 µM | Potency [3] | Potency [4] | Potency [15] | Potency [16] | Potency [17]

CCCCC[C@H](O)/C=C/[C@@H]1[C@@H](CCCCCCC(=O)O)[C@@H](O)C[C@H]1O
inactive: activity change, negative = inhibition [1] 8.11% | activity, negative = inhibition ([2]; at 17.2 µM (top of the series)) 2.03% | Potency [19] > 20.6 µM | activity change, negative = inhibition [16] 8.46% [at 6.83 µM] | activity change, negative = inhibition [17] -7.27% [at 3.88 µM]

C[C@](O)(C(=O)Nc1ccc(S(=O)(=O)c2ccccc2)cc1)C(F)(F)F
active: Potency [18] 39.8 µM
inactive: Potency [19] > 46 µM | Potency [20] > 46 µM | Potency [3] | Potency [6] | Potency [14] | Potency [15] | Potency [16] | Potency [17]
